# Measurements: PubChem BioAssay (NCI)
# This is part of a sample that, as a whole, favours compounds with a hit. Of some 83,000 tested, about 20% had one in any assay.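 48-hour exposure, single concentration, 96-well plates; percent growth endpoint where 0 means no net growth. Active: below 10.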 Active and inactive are the calls of the source.
# Tested on: SN12C renal
# Experiment: NCI-60 one-dose screen, 48 h (100 = growth as untreated, 0 = no growth, -100 = all killed)
# Conditions: 10 µM unless noted
row,Structure (SMILES),growth
1,C#C[C@]1(O)CC[C@H]2[C@@H]3CC=C4c5sc(Nc6cccc(C)n6)nc5CC[C@]4(C)[C@H]3CC[C@@]21C,56.4% (inactive)
2,Clc1ccc(-c2csc(N/N=C/c3nc4ccccc4n3C3CC3)n2)cc1,104% (inactive)
3,O=C(NNc1nc2cc(F)c(F)cc2n2cccc12)c1ccncn1,26.2% (inactive)
4,CCn1c2ccc(/C=N/NS(=O)(=O)CCN(C)C)cc2c2cc(/C=N/NS(=O)(=O)CCN(C)C)ccc21,99.3% (inactive)
5,COc1ccc(-c2nnc(/N=C3/C(=O)Nc4ccc(Br)cc43)o2)cc1,107% (inactive)
6,O=C(CCCCCCN1CC(=O)N2[C@@H](c3ccc(Cl)c(F)c3)c3[nH]c4ccccc4c3C[C@H]2C1=O)NO,83.8% (inactive)
7,O=C(N/N=C\c1ccc(Cl)cc1)c1ccc2nc(-c3ccc(Br)cc3)[nH]c2c1,-14.6% (active)
8,O=C1CSC(=O)N1Cc1cc2ccccc2nc1Cl,97.4% (inactive)
9,CCCCSc1nnc(-c2ccc(-c3ccc(Cl)cc3)nc2C)o1,98.2% (inactive)
10,COc1ccc(/C=N\NC(=O)c2ccc3nc(-c4ccc(Br)cc4)[nH]c3c2)cc1,17.1% (inactive)
11,NS(=O)(=O)c1ccc(Nc2nc(N/N=C/c3ccc([N+](=O)[O-])cc3)nc(Nc3ccccc3)n2)cc1,27.4% (inactive)
12,COc1cc(NC2=C(Cl)C(=O)c3nc(C)ccc3C2=O)cc(OC)c1,-63.3% (active)
13,Cc1ccc(/C=C/CC(=O)Nc2ccc(C(=O)Nc3ccc(F)cc3N)cc2)cn1,73.5% (inactive)
14,O=C(c1ccc(O)cc1)[C@@H]1[C@@H]2CCCN2[C@@]2(C(=O)N(C(=O)c3ccc(F)cc3)c3ccccc32)[C@H]1c1ccc(F)cc1,87.3% (inactive)
15,COc1ccc(S(=O)(=O)n2cc(C=O)c3ccccc32)c(OC)c1,85.2% (inactive)
16,C#C[C@]1(O)CC[C@H]2[C@@H]3CC=C4c5sc(Nc6cc(Cl)ccn6)nc5CC[C@]4(C)[C@H]3CC[C@@]21C,53.6% (inactive)
17,N#C/C(=C\c1ccc2ccccc2c1)C(=O)Nc1sc2c(c1C#N)CCC2,95.5% (inactive)
18,CN1CCN(Cc2ccc(NC(=O)c3cncc(C#Cc4cnc5ccc(O[C@H]6CCOC6)nn45)c3)cc2C(F)(F)F)CC1,-48.4% (active)
19,C/C=C/C=C1\C[C@H]2CO[C@H](O2)C1=O,100% (inactive)
20,O=C(NNc1nc2cc(F)cc(F)c2n2cccc12)c1ncccn1,15.7% (inactive)

row,Structure (SMILES),growth
1,C#CCOc1ccc(/C=N/Nc2nc(-c3cc(Cl)ccc3Cl)cs2)cc1,88.7% (inactive)
2,COc1ccc(-c2nc(SCC(C)C)nc(N/N=C\c3cccc([N+](=O)[O-])c3)c2C#N)cc1,43.3% (inactive)
3,CNC(=O)c1cc(Oc2ccc3nc(NC(=O)c4ccc(CN5CCN(C)CC5)c(C(F)(F)F)c4)sc3c2)ccn1,76.4% (inactive)
4,C#C[C@]1(O)CC[C@H]2[C@@H]3CC=C4c5sc(Nc6ccc(OC)nc6)nc5CC[C@]4(C)[C@H]3CC[C@@]21C,70.5% (inactive)
5,O=C1Nc2ccc(Br)cc2/C1=N\c1nnc(-c2ccc(Cl)cc2)o1,85.7% (inactive)
6,CC(C)c1nn(-c2ccccc2)c(N2CCCCC2)c1/C=N/NC(N)=S,89.9% (inactive)
7,COc1cc(/C=C/C(=O)c2ccc(N3CCN(C)CC3)cc2)ccc1F,81.2% (inactive)
8,CC1CCN(S(=O)(=O)c2ncsc2-c2ccccc2)CC1,95.4% (inactive)
9,O=C1[C@@H]2Cc3c([nH]c4ccccc34)[C@H](c3c(Cl)cccc3Cl)N2C(=O)CN1C1CCN(Cc2ccccc2)CC1,15.5% (inactive)
10,C#C[C@]1(O)CC[C@H]2[C@@H]3CC=C4c5sc(Nc6ccncc6)nc5CC[C@]4(C)[C@H]3CC[C@@]21C,44.1% (inactive)
11,C#CCOc1ccc(/C=N/Nc2nc(-c3cc4cc(Br)cc(Br)c4oc3=O)cs2)cc1,92.1% (inactive)
12,O=C1c2c(c3c4cccnc4[nH]c3c3ccc4ccccc4c23)C(=O)N1CCN1CCCCC1,45.2% (inactive)
13,NS(=O)(=O)Oc1ccc2nc(Nc3ccc(F)c(F)c3)ccc2c1,88% (inactive)
14,Cc1ccc(-c2csc(N/N=C/c3nc4ccccc4n3C3CC3)n2)cc1,82.8% (inactive)
15,O=C1c2c(c3c4cc(Br)ccc4[nH]c3c3ccc4ccccc4c23)C(=O)N1CCN1CCCCC1,41.1% (inactive)
16,Cc1cnc2nc(NN)[nH]n12,98.6% (inactive)
17,O=C(NCCCCCCNC(=O)c1c2c(nc3ccccc13)-c1cccnc1SC2)c1c2c(nc3ccccc13)-c1cccnc1SC2,73.8% (inactive)
18,COc1cc(/C=N/n2cnc3oc(-c4ccccc4)cc3c2=N)cc(CN2CCCC2)c1O,-78.8% (active)
19,C#C[C@]1(O)CC[C@H]2[C@@H]3CC=C4c5sc(Nc6cccc(Cl)n6)nc5CC[C@]4(C)[C@H]3CC[C@@]21C,40% (inactive)
